An excerpt weighted towards active compounds, which were near 3.8% of everything screened.
HepG2 tox: counter-screen for TGF-b inhibitors: cytotoxicity in HepG2 cells; hit rate 0.76% among 410,000; HepG2 CAGA-GFP viability, ATP luminescence, 18 h; Potency, µM (highest dose often 46.1 µM), without a hit: at the highest dose activity change, negative = cytotoxicity, most hits filed as cytotoxic; AID 588856
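HepG2 CAGA-GFP cells (1000/well, DMEM with 1% FBS) received compound, then TGF-beta at 500 pg/mL final, and were incubated 18 hours at 37 degrees C. Viability was read by CellTiter-Glo luminescence. Media-only wells were set as complete cell-killing and DMSO as no toxicity.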
S2 tox: cell viability loss in ATXN counter-screen; S2 cells (HEK-293 line with an ATXN2-luciferase reporter) viability, CellTiter-Fluor protease fluorescence, 24 h; Potency, µM (titrated, usually from 56.7 µM), usual class: cytotoxic; hit rate 0.49% among 400,000; AID 651635; note: nearly all actives have a fitted effect of over 40% in size
A549 tox: counter-screen for Nrf2 inhibitors: cytotoxicity in A549 cells; Potency, µM (highest dose often 46 µM), inactives show top-dose activity change, negative = cytotoxicity, most hits filed as inhibitors; A549 ARE-Fluc cells, CellTiter-Fluor viability, 18-24 h; AID 504648; hit rate 0.16% among 390,000; note: % is set by controls: 0 for no effect and ±100 for the full control effect
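Cytotoxicity counterscreen: CellTiter-Fluor fluorescence was measured in A549 ARE_Fluc cells after 18-24 h of compound exposure in a concentration series. The subsequent BugLite luminescent read reports ARE-luciferase activity.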
TGFb inhibitor: inhibitors of TGF-b signaling; HepG2 CAGA-GFP TGF-b/SMAD3 reporter, GFP fluorescence, 18 h; TGF-beta stimulated, 500 pg/mL final; Potency, µM (top dose mostly 46.1 µM), inactives show at the highest dose activity, negative = inhibition, actives largely listed as inhibitors; hit rate 1.2% among 410,000; AID 588855; note: % is set by controls: 0 for no effect and ±100 for the full control effect; nearly all actives have a fitted effect of over 65% in size
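First, reporter cells (HEPG2 CAGA-GFP) rested 2 h at 37 degrees C. Next, compounds were pinned in and TGF-beta added to 500 pg/mL final. After 18 h, GFP was imaged per cell and summed per well.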
Nrf2 inh: blocks Nrf2 signaling; Potency, µM (top dose mostly 46 µM), without a hit: top-dose activity change, negative = inhibition, hits mostly inhibitors; AID 504444; hit rate 2.1% among 360,000; A549 ARE-Fluc reporter, luciferase luminescence, 18-24 h; note: % is set by controls: 0 for no effect and ±100 for the full control effect; nearly all actives have a fitted effect of over 60% in size
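Two sequential reads on A549 ARE_Fluc cells exposed to compound for 18-24 h: a CellTiter-Fluor fluorescence read for viability, then a luciferase luminescence read for Nrf2/ARE activity.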
ATXN2 expr inh: reduces ATXN2 reporter expression in HEK-293 cells | HEK-293 ATXN2-luciferase reporter, luminescence, 24 h | hit rate 0.72% among 360,000 | Potency, µM (series often up to 57 µM), for the others: at the top dose activity change, negative = inhibition, actives largely listed as inhibitors; note: % is set by controls: 0 for no effect and ±100 for the full control effect; nearly all actives have a fitted effect of over 55% in size
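ATXN2-luciferase reporter cells (luciferase flanked by upstream and downstream ATXN2 gene portions) were treated 24 h at 37 °C with compounds at up to 57 uM. SteadyGlo luminescence gave expression; GF-AFC fluorescence gave viability.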
An asterisk follows results filed as active; i = inactive; ? = inconclusive; nt = not tested or not shown; ! = a repeat was not active; [ ] = another dose, or the depositor's remark. Calls come from the whole dose curve; as a rule, active = well fitted curve in the direction sought with a large enough effect; inconclusive = small, poorly fitted or top-dose-only effect, or another doubt; inactive = no such curve, though single readings can be large; an effect the other way counts as inactive or inconclusive. Potency is the fitted concentration of half-maximal effect.

SMILES	HepG2 tox	S2 tox	A549 tox	TGFb inhibitor	Nrf2 inh	ATXN2 expr inh
O=C(N/N=C/c1ccoc1)c1ccccc1Br	19.3%	i	-2.2%	29.2%	9.2%	3.2%
CCN(CC)CCN1C(=O)C(=O)/C(=C(/O)c2ccc(S(=O)(=O)N3CCOCC3)cc2)C1c1ccc(C)cc1 (centres undefined)	-6.6%	i	4.6%	-7.6%	2.3%	7.8%
COc1ccc(C)cc1NC(=O)c1cccc(-c2ccc(OC(C)=O)cc2)c1	-12.3%	i	-23.9%	?	16.4µM*	-34.8%
COC(=O)c1ccc(CSc2nnc(CS(=O)Cc3ccc(Br)cc3)n2-c2ccccc2)cc1 (centres undefined)	-38.9%	i	-2.2%	?	-7.9%	-2.2%
O=C(CNC(=O)C1CCCCC1)OCC(=O)c1ccc([N+](=O)[O-])cc1	-0.3%	nt	-1.7%	1.7%	?	nt
C/C(=N/NC(=O)c1cccs1)c1ccc(NC(=O)COc2ccc(Cl)cc2Cl)cc1	3.2%	11.2µM*	-11.6%	1.3%	?	12.6µM*
CCc1cccc(-n2c(=O)c3cccnc3n2CC(=O)NCc2ccccc2)c1	-28.0%	nt	-11.9%	?	?	nt
COc1ccc(NC(=O)COC(=O)C2COc3ccccc3O2)cc1OC (centres undefined)	4.5%	i	nt	6.4%	nt	nt
CC(C)c1ccc(C2N=C(N)Nc3nc4ccccc4n32)cc1 (centres undefined)	-26.7%	i	-0.9%	?	15.4%	11.8%
COc1ccc(C(=O)N2CCc3[nH]nc(-c4ccccc4)c3C2)cc1	-16.6%	i	-0.2%	-5.8%	-23.6%	-27.8%
O=C1Nc2ccc(Br)cc2C12NNc1ccccc1O2 (centres undefined)	-104.9%	25.1µM*	?	-10.4%	-13.1%	?
CC1CCCCN1S(=O)(=O)c1ccc(C(=O)Nc2ccccc2-c2nc3ccccc3[nH]2)cc1 (centres undefined)	-31.2%	i	-27.0%	0.0%	23.1µM*	-12.9%
N=c1oc2ccc3ccccc3c2cc1C(N)=S	-2.1%	i	2.7%	-11.2%	-6.9%	nt
Oc1ccc(NCc2ccccc2OCc2ccccc2F)cc1	11.2µM*!	?	-13.0%	10µM*!	?	?
Cc1cc(Br)c(OCc2ccc(C(=O)N/N=C/c3ccc[nH]3)cc2)c(Br)c1	-94.9%	?	1.3µM*	1.12µM*	0.517µM*	-62.7%
CSc1ncc2c(n1)-c1ccccc1N(Cc1ccccc1C)S2(=O)=O	-0.4%	i	9.0%	5.1%	-22.9%	-5.6%
Cc1cc(Oc2ccc(C#N)cc2)nc(NCc2ccccc2)n1	8.91µM*	i	-7.0%	-24.4%	16.4µM*	-24.5%
O=S(=O)(Nc1cccnc1)c1cccc(C(F)(F)F)c1	-7.8%	i	0.0%[1.84 µM]	-7.9%	6.5%	-5.3%
Cc1ccc(C(C)C)c(OCC(=O)Nc2cccc(-c3nc4ncccc4o3)c2)c1	6.1%	20µM*	-3.0%	0.8%	?	?
COc1ccc(CNC(=O)c2cccc(N3CCCS3(=O)=O)c2)cc1	-0.3%	i	7.9%	10.1%	-5.2%	-19.4%
C[C@@H]1C[C@H]2[C@@H]3C[C@H](F)C4=CC(=O)C=C[C@]4(C)[C@@]3(F)[C@@H](O)C[C@]2(C)[C@@]1(O)C(=O)COC(=O)C(C)(C)C	-25.8%	i	1.1%	-5.7%	0.0517µM*	0.0%
Cc1cccnc1NC(=O)CSc1nnc(Cc2ccccc2)o1	-16.6%	i	6.7%	-6.1%	11.6%	3.5%
CC1CCN(C(=O)Cn2cc(SCC(=O)NCc3ccccc3Cl)c3ccccc32)CC1	-11.4%	nt	-21.9%	0.0%	-30.7%	nt
Oc1ccc(NC(=S)N=Nc2c(O)[nH]c3ccccc23)cc1	-15.2%	?	-10.4%	?	?	-15.6%[11.3 µM]

Screening results deposited in PubChem by National Center for Advancing Translational Sciences (NCATS).
